“And” between values parts separate entries of the source, which are not always exact repeats. Equal entries are not always repeated. Results filed as inconclusive are left out. The source made the active and inactive calls. Calls come from the whole dose curve; as a rule, active = well fitted curve in the direction sought with a large enough effect; inconclusive = small, poorly fitted or top-dose-only effect, or another doubt; inactive = no such curve, though single readings can be large; an effect the other way counts as inactive or inconclusive.
Assay: qHTS Assay for Identifying Gametocytocidal Compounds (AID 743244);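 note: actives lower the fluorescent signal which means gametocytes are killed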
Settings: P. falciparum 3D7 stage III-V gametocytes, alamarBlue, 72 h; max response: hits give low values
Method in brief: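 P. falciparum 3D7 stage III–V gametocytes (20,000 cells/well) were exposed to compounds for 72 h at 37 °C, 5% CO2. AlamarBlue was then added for 24 h; decreased resorufin fluorescence (Ex 525/Em 598 nm) indicated loss of viability.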
With `CCCCNCC(O)c1ccc(O)cc1` (stereo not drawn) the max response was 15.5% (inactive). With `CC(N)Cc1ccc(O)cc1` (stereo not drawn) the max response was 1.03% (inactive). With `CCCC(=O)OC(C(Cl)(Cl)Cl)P(=O)(OC)OC` (stereo not drawn) the max response was -0.455% (inactive). In the case of `O[C@H]1[C@H]2[C@H](O)CCCN2C[C@H]1O`, the max response is reported as -8.84% (inactive). In the case of `CCC(N)Cc1c[nH]c2ccccc12` (stereo not drawn), the max response is reported as 2.35% (inactive) and -8.43% (inactive). For `Oc1ccc2c3c1O[C@H]1[C@@H](O)CC[C@@]4(O)[C@@H](C2)N(CC2CCC2)CC[C@]314`, the max response was 2.47% (inactive). With `C=CCC1(C(C)CCC)C(=O)N=C(S)NC1=O` (stereo not drawn) the max response was -3.05% (inactive). For `O=c1[nH]cc(N(CCCl)CCCl)c(=O)[nH]1`, the max response was -3.92% (inactive). In the case of `CCN1C[C@]2(COC)[C@H](O)C[C@H](OC)[C@@]34[C@@H]5C[C@@]6(O)[C@H](OC(=O)c7ccccc7)[C@@H]5[C@@](OC(C)=O)([C@@H]([C@H](OC)[C@H]23)[C@@H]14)[C@@H](O)[C@@H]6OC`, the max response is reported as -5.96% (inactive). With `CC(C)CCC(=O)O[C@H]1CC[C@H]2[C@@H]3CCC4=CC(=O)CC[C@]4(C)[C@H]3CC[C@]12C` the max response was 13.7% (inactive). With `NCC(O)c1cccc(O)c1` (stereo not drawn) the max response was 13.2% (inactive). For `O=C1CN=C(c2ccccc2)c2cc(Cl)ccc2N1CC1CC1`, the max response was -0.952% (inactive). With `O=C1C2CC=CCC2C(=O)N1SC(Cl)(Cl)Cl` (stereo not drawn) the max response was -3.19% (inactive). With `CC(=O)O[C@H]1CC[C@@]2(C)C(=CC[C@@H]3[C@@H]2CC[C@]2(C)C(=O)CC[C@@H]32)C1` the max response was 5.11% (inactive). With `OC(c1ccccc1)(c1ccccc1)C1CN2CCC1CC2` (stereo not drawn) the max response was -14.7% (inactive). For `CCCC(C)(COC(N)=O)COC(=O)NC1CC1` (stereo not drawn), the max response was 6.87% (inactive).

Assay: qHTS assay for cell viability of the p53RE-bla HCT-116 cell line (AID 743292); note: nearly all actives have a fitted effect of over 55% in size; note: potency is the fitted concentration of half-maximal effect
Settings: p53RE-bla HCT-116 viability, ATP luminescence, 16 h; series mostly up to 95 µM
Method in brief: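 Luminescent ATP quantitation (CellTiter-Glo) served as the viability read-out; reagent was added after 16 h compound exposure at 37 C and read after 30 min at room temperature. Cells: p53RE-bla HCT-116, 4,000 per well.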
In the case of `CCCCCCCCOC(=O)c1ccccc1C(=O)OCCCCCCCC`, the Potency is reported as “inactive”. With `[O]=[Cr](=[O])([OH])[O][Cr](=[O])(=[O])[OH]` the Potency was 31.6 µM (active) and 25.1 µM (active) and 22.4 µM (active). For `CCCCCl`, the Potency was “inactive”. With `O=C1C2CC=CCC2C(=O)N1SC(Cl)(Cl)Cl` (stereo not drawn) the Potency was “inactive”. In the case of `COc1ccc2c(c1OC)C(=O)OC2C1c2cc3c(cc2CCN1C)OCO3` (stereo not drawn), the Potency is reported as “inactive”.

Assay: qHTS assay to identify small molecule inhibitors of chordoma cells - UCH-1 (AID 1259355); note: nearly all actives have a fitted effect of over 55% in size; note: potency is the fitted concentration of half-maximal effect
Settings: UCH-1 chordoma viability, CellTiter-Glo, 48 h, combination; series mostly up to 46.1 µM
Method in brief: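 Seed 800 cells per well; incubate overnight at 37 C, 5% CO2. Add test compounds (15 concentrations), then the auranofin–topoisomerase-agent combination. Incubate 48hr, add CellTiter-Glo, wait 30min, read luminescence.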
With `N#CC(C#N)=Cc1cc(O)c(O)c(O)c1` the Potency was “inactive”. In the case of `C[C@]12CC[C@H]3[C@@H](CC[C@@]45O[C@@H]4C(O)=C(C#N)C[C@]35C)[C@@H]1CC[C@@H]2O`, the Potency is reported as “inactive”. For `CNC(=O)Oc1ccccc1C(=O)Nc1ccccc1`, the Potency was “inactive”. In the case of `C[C@@H](CO)NC(=O)[C@@H]1C=C2c3cccc4[nH]cc(c34)C[C@H]2N(C)C1`, the Potency is reported as “inactive”. In the case of `[O]=[Cr](=[O])([OH])[O][Cr](=[O])(=[O])[OH]`, the Potency is reported as 2.24 µM (active) and 4.47 µM (active). With `CCCCCl` the Potency was “inactive”. For `Oc1ccc2c3c1O[C@H]1[C@@H](O)CC[C@@]4(O)[C@@H](C2)N(CC2CCC2)CC[C@]314`, the Potency was “inactive”. In the case of `C=CCC1(C(C)CCC)C(=O)N=C(S)NC1=O` (stereo not drawn), the Potency is reported as “inactive”. In the case of `CCN1C[C@]2(COC)[C@H](O)C[C@H](OC)[C@@]34[C@@H]5C[C@@]6(O)[C@H](OC(=O)c7ccccc7)[C@@H]5[C@@](OC(C)=O)([C@@H]([C@H](OC)[C@H]23)[C@@H]14)[C@@H](O)[C@@H]6OC`, the Potency is reported as “inactive”. With `COC(COC(N)=O)C1=C(N2CC2)C(=O)C(C)=C(N2CC2)C1=O` (stereo not drawn) the Potency was 2.24 µM (active). With `O=C1C2CC=CCC2C(=O)N1SC(Cl)(Cl)Cl` (stereo not drawn) the Potency was 12.6 µM (active). In the case of `COc1ccc2c(c1OC)C(=O)OC2C1c2cc3c(cc2CCN1C)OCO3` (stereo not drawn), the Potency is reported as “inactive”.

Source: PubChem BioAssay (NCATS)
% is set by controls: 0 for no effect and ±100 for the full control effect.
